Assay results as given in PubChem BioAssay.
Active and inactive are the calls of the source. Unless noted, the rule behind the calls is not given here.

Key:
[1] = tested on: Wnt5a (protein binding on small-molecule microarray); experiment: Wnt5a binders on small-molecule microarray, primary screen, biophysical, 635/667 nm fluorescence (AID 1142); settings: 635 nm fluorescence, higher = more signal;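 note: fluorescence read at 667 nm with signal to noise per printed feature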
[2] = cell viability in Huh7 cells, primary screen, cytotoxicity control for HCV replication inhibitor project, CellTiter-Glo luminescence, basal, 48 h (AID 1143); settings: Huh7 HCV replicon, higher = more signal, called active from +8 up or from −8 down;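 note: Huh7 hepatoma cells carrying a hepatitis C replication reporter with no stimulus; test concentration not given here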
[3] = P. aeruginosa biofilm formation inhibitors, primary screen, PAO1 strain, BacTiter-Glo luminescence, LB-PBS (AID 1144); settings: 12 h, higher = more signal
[4] = CREB reporter modulators without forskolin, primary screen, cell-based, PC12, CRE-LacZ reporter, unstimulated (AID 1145); settings: no forskolin, luminescence, 4.5 h, higher = more signal, called active from +8 up or from −8 down
[5] = CREB reporter modulators under forskolin, primary screen, cell-based, PC12, CRE-LacZ reporter, forskolin-stimulated (AID 1146); settings: luminescence, 4.5 h, higher = more signal, called active from +8 up or from −8 down;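 note: PC12 cells with 6xCRE LacZ reporter stimulated by forskolin 10 µM; beta-galactosidase reporter signal reflecting CREB driven transcription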
[6] = molecular target: Streptavidin (Streptomyces avidinii) (UniProt P22629); experiment: streptavidin binders on small-molecule microarray, primary screen, artefact control for SMM compound annotation, biophysical, 635/667 nm fluorescence (AID 1147); settings: streptavidin binding, higher = more signal;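 note: signal reflects streptavidin binding to arrayed compounds as a control protein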
[7] = small-molecule binders of probe aInhba, primary screen, biochemical, small-molecule microarray, 635/667 nm fluorescence (AID 1148); settings: higher = more signal;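 note: score merges 667nm spot fluorescence with signal-to-noise for antibody binding to printed compounds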
Torsin-1A (Homo sapiens) [8] = molecular target: Torsin-1A (Homo sapiens) (UniProt O14656); experiment: torsin A binders from cell lysate, primary screen, small-molecule microarray, wild-type, 635/667 nm (AID 1149); settings: COS7 hTOR1A-WT lysate, 635 nm fluorescence, higher = more signal
Torsin-1A (Homo sapiens) [9] = molecular target: Torsin-1A (Homo sapiens) (UniProt O14656); experiment: small-molecule binders of mutant TOR1A in lysate, primary screen, cell lysate, small-molecule microarray, COS7 lysate, 635/667 nm fluorescence (AID 1150); settings: COS7 hTOR1A mutant lysate, 635 nm fluorescence, higher = more signal;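 note: score pools 667 nm emission and signal to noise measuring lysate protein binding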
[10] = tested on: Sonic hedgehog protein (Shh); experiment: small-molecule binders of Shh protein, primary screen, biochemical, small-molecule microarray, 635/667 nm fluorescence (AID 1151); settings: small-molecule microarray binding, 635 nm fluorescence; higher = more signal;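 note: Shh protein binding to compounds spotted on small-molecule microarray slides; score combines spot fluorescence intensity with signal-to-noise across triplicate slides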
[11] = E. coli DRC41 culture turbidity changes, primary screen, E. coli filamentation inducer project, strain DRC41, OD650, 48 h (AID 1152);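 note: E. coli MC1000 strain DRC41 lacking acrAB efflux pump and sulA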; settings: E. coli DRC41 (acrAB sulA), higher = more signal, called active from +8 up or from −8 down
[12] = small-molecule binders of probe aLefty1, primary screen, biochemical, small-molecule microarray, 635/667 nm fluorescence (AID 1153); settings: higher = more signal;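 note: score merges spot fluorescence with signal-to-noise ratio from the scanned slide images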
[13] = PSAC antagonists in infected red cells, primary screen, cell-based, P. falciparum Indochina, OD700, 1 h (AID 1154); settings: P. falciparum Indochina infected RBC osmotic lysis, higher = more signal, called active from +8 up or from −8 down
[14] = PSAC antagonists in infected red cells, primary screen, cell-based, P. falciparum Indochina, OD700, 2 h (AID 1155);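 note: lysis reports solute entry through the parasite surface anion channel PSAC; channel blockers reduce lysis of infected cells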; settings: P. falciparum Indochina infected erythrocytes, osmotic lysis OD700; higher = more signal, called active from +8 up or from −8 down
[15] = osmotic lysis modulators in infected erythrocytes, primary screen, PSAC antagonist project, cell-based, P. falciparum Indochina, OD700, 3 h (AID 1156); settings: higher = more signal, called active from +8 up or from −8 down
[16] = PSAC antagonists in infected red cells, primary screen, cell-based, P. falciparum Indochina, OD700, 18 h (AID 1157); settings: P. falciparum Indochina infected erythrocytes, osmotic lysis OD700, 18 h; higher = more signal, called active from +8 up or from −8 down
[17] = modulators of S6 phosphorylation in cells, primary screen, cell-based, A549, cytoblot, luminescence, serum-stimulated (AID 1158); settings: A549 phospho-S6 cytoblot, 5 h, higher = more signal;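 note: serum-stimulated A549 lung adenocarcinoma cells; signal is phosphorylated S6 detected by cytoblot immunostaining with HRP secondary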
[18] = molecular target: NADPH oxidase 2 (Homo sapiens) (UniProt P04839); experiment: NOX2-dependent H2O2 signal modulators, primary screen, NOX inhibitor project, cell-based, HEK293-NOX2, PMA-stimulated, Amplex Red fluorescence (AID 1159); settings: 45 min, higher = more signal, called active from +8 up or from −8 down; note: test concentration not given here
[19] = molecular target: NADPH oxidase 4 (Homo sapiens) (UniProt Q9NPH5); experiment: NOX4-dependent H2O2 signal modulators, primary screen, NOX inhibitor project, cell-based, HEK293-NOX4, tetracycline-induced, Amplex Red fluorescence (AID 1160); settings: 45 min, higher = more signal, called active from +8 up or from −8 down
[20] = molecular target: NADPH oxidase 5 (Homo sapiens) (UniProt Q96PH1); experiment: NOX5-dependent H2O2 signal modulators, primary screen, NOX inhibitor project, cell-based, HEK293-NOX5, Amplex Red fluorescence (AID 1161); settings: HEK293-NOX5, ionomycin, 45 min, higher = more signal
Sequence of NADPH oxidase 5 (Homo sapiens) (Q96PH1 whole entry, looked up): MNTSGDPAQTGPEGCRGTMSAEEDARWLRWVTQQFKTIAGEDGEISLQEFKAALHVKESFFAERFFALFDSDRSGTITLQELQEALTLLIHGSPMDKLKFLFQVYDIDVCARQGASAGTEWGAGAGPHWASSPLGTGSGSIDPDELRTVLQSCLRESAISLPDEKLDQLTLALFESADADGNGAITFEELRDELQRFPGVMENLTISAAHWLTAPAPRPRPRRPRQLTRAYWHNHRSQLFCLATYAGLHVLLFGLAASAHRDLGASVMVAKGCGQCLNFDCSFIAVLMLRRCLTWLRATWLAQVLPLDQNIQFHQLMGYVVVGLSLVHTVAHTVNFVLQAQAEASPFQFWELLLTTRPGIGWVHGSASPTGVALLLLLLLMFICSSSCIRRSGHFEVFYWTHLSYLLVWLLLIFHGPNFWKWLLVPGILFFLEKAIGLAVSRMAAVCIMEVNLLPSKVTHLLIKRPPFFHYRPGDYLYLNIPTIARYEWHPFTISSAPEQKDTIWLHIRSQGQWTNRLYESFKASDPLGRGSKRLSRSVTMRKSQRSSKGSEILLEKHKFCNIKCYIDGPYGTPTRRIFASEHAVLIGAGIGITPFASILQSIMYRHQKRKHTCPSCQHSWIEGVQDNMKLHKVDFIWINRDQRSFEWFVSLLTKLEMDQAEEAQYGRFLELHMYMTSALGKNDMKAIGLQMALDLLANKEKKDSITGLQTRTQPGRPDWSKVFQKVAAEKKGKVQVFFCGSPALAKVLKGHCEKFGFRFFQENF

Sequence of Streptavidin (Streptomyces avidinii) (P22629 whole entry, looked up): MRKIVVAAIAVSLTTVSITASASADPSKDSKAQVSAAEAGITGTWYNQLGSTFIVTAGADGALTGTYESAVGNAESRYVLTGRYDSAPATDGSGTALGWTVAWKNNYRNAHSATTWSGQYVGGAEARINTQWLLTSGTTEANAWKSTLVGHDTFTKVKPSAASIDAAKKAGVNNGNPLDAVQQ
Sequence of NADPH oxidase 4 (Homo sapiens) (Q9NPH5 whole entry, looked up): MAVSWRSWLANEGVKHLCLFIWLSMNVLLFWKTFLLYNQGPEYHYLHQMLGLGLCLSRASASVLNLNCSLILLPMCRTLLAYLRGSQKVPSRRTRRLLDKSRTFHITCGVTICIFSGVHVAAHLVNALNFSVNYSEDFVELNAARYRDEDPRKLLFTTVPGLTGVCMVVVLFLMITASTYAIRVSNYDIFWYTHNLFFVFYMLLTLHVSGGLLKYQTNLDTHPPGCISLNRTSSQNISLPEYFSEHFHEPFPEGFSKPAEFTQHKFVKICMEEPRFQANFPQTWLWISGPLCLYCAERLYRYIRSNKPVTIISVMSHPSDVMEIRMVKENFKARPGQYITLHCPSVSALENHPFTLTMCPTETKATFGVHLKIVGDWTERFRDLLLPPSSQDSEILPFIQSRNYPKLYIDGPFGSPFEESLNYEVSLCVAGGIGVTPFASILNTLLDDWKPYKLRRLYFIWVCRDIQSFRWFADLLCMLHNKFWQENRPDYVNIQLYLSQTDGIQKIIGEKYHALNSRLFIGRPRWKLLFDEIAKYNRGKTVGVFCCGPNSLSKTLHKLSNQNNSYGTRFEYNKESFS
Sequence of Torsin-1A (Homo sapiens) (O14656 whole entry, looked up): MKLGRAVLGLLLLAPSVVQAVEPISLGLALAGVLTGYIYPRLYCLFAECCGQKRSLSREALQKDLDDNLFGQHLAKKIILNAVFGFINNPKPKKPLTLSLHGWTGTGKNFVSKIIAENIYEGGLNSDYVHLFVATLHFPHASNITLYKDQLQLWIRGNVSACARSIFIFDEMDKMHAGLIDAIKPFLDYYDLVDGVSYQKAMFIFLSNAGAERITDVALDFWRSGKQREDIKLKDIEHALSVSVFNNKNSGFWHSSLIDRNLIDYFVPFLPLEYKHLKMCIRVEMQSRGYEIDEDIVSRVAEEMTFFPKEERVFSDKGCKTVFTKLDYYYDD
Sequence of NADPH oxidase 2 (Homo sapiens) (P04839 whole entry, looked up): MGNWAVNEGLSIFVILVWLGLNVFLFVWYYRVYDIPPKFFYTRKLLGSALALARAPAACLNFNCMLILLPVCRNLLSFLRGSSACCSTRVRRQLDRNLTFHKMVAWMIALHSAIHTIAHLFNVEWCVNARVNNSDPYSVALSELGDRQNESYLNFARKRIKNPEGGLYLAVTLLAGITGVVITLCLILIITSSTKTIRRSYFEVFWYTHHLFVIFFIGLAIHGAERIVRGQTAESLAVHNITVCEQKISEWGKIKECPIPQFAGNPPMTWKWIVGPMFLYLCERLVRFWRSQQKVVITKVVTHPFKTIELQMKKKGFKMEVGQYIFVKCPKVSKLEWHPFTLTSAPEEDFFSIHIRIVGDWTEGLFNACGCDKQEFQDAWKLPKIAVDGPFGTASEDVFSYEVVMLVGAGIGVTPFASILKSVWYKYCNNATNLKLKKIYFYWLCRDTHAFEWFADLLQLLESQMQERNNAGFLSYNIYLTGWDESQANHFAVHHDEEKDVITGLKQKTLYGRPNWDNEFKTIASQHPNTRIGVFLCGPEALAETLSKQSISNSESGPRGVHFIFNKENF

| SMILES | composite z-score [1] | z-score [2] | z-score [3] | z-score [4] | z-score [5] | composite z-score [6] | composite z-score [7] | composite z-score (Torsin-1A (Homo sapiens) [8]) | composite z-score (Torsin-1A (Homo sapiens) [9]) | composite z-score [10] | z-score [11] | composite z-score [12] | z-score [13] | z-score [14] | z-score [15] | z-score [16] | z-score [17] | z-score [18] | z-score [19] | z-score [20] |
| --- | --- | --- | --- | --- | --- | --- | --- | --- | --- | --- | --- | --- | --- | --- | --- | --- | --- | --- | --- | --- |
| O=C1[C@H]2[C@H]3[C@H](O)[C@H](O)CC(=NOC[C@@H](O)COCc4ccco4)[C@@H]3CC[C@H]2C(=O)N1Cc1ccccc1 | -0.0051 | -1.65 (inactive) | 0.969 (inactive) | -0.294 (inactive) | 0.183 (inactive) | -0.153 | -0.186 | 3.04 | 1.92 | 0.399 | 0.119 (inactive) | 0.185 | 28.6 (active) | 4.72 (inactive) | 0.618 (inactive) | 1.21 (inactive) | -0.585 | -1.69 (inactive) | -0.3 (inactive) | -0.858 |
| COc1ccc(O[C@H]2C=C[C@@H](C#Cc3ccccc3)O[C@@H]2CO)cc1 | -0.0391 | -4.1 (inactive) | 0.451 (inactive) | 0.653 (inactive) | -0.003 (inactive) | 0.966 | -0.182 | -0.0668 | -0.0971 | 0.0864 | 0.311 (inactive) | 0.042 | 2.26 (inactive) | 0.323 (inactive) | -0.24 (inactive) | -0.144 (inactive) | 0.297 | 1.33 (inactive) | -0.196 (inactive) | -0.196 |
| C#CCCCON=C1C[C@@H](O)[C@@H](O)[C@@H]2[C@@H]3C(=O)N(CC)C(=O)[C@@H]3CC[C@H]12 | 0.401 | 0.0934 (inactive) | 0.203 (inactive) | 0.252 (inactive) | 0.0606 (inactive) | 0.0761 | -0.0986 | 0.259 | 0.937 | 0.275 | 0.135 (inactive) | -0.0035 | 0.129 (inactive) | 0.238 (inactive) | -0.0312 (inactive) | 0.0581 (inactive) | -0.403 | -0.88 (inactive) | -0.231 (inactive) | 0.15 |
| COc1ccc(O[C@H]2C=C[C@@H](c3ccccc3)O[C@@H]2CON=C(C)CCN2CCCc3nc(C)c(C)cc32)cc1 | 0.0474 | -0.381 (inactive) | -0.291 (inactive) | 2.46 (inactive) | 0.544 (inactive) | 0.294 | -0.0079 | 0.476 | 0.46 | 0.661 | 0.379 (inactive) | 0.0341 | 4.35 (inactive) | 0.711 (inactive) | 0.938 (inactive) | 0.588 (inactive) | -0.121 | -1.81 (inactive) | -0.049 (inactive) | -0.297 |
| COc1ccc(OC[C@H]2CN3[C@@H](CC[C@@H](C)[C@@H]3c3ccc(Br)cc3)C(=O)O2)cc1 | -0.144 | -0.202 (inactive) | -0.225 (inactive) | 2.62 (inactive) | -0.165 (inactive) | 0.169 | -0.2 | 0.357 | 0.28 | 0.583 | -0.228 (inactive) | 0.0861 | 2.04 (inactive) | 1.25 (inactive) | 0.345 (inactive) | 0.343 (inactive) | 0.936 | -0.783 (inactive) | -1.61 (inactive) | -0.392 |
| C[C@H]1CC[C@@H](C(=O)O)N[C@@H]1c1cccc(N2CCCC2=O)c1 | 0.0767 | 0.0659 (inactive) | -0.43 (inactive) | -0.437 (inactive) | -1.1 (inactive) | -0.0712 | -0.134 | 0.203 | 0.286 | 0.189 | 1.04 (inactive) | -0.103 | 0.162 (inactive) | 0.677 (inactive) | 0.121 (inactive) | 0.125 (inactive) | 0.42 | -0.207 (inactive) | 0.00437 (inactive) | 0.682 |
| COC(=O)[C@H](C)NC(=O)CCC1CC(OC(=O)NCc2cccc3ccccc23)CC2(CCCC(COC(=O)NCCc3ccccc3OC)O2)O1 (stereo not given in full) | 0.259 | -0.701 (inactive) | 0.326 (inactive) | 0.556 (inactive) | 0.684 (inactive) | 0.759 | -0.0361 | 0.475 | 0.406 | 0.963 | -0.731 (inactive) | -0.193 | 7.29 (inactive) | 1.37 (inactive) | -0.148 (inactive) | 0.494 (inactive) | -0.353 | -0.49 (inactive) | 0.357 (inactive) | 0.512 |
| O=C1C=C[C@@H](O)[C@@H]2[C@@H]3C(=O)N(Cc4ccc5c(c4)OCO5)C(=O)[C@@H]3CC[C@@H]12 | 0.538 | -0.655 (inactive) | 0.917 (inactive) | -0.567 (inactive) | -0.332 (inactive) | 0.283 | -0.307 | 0.376 | 0.123 | 0.499 | 0.038 (inactive) | -0.0061 | 1.26 (inactive) | -0.0262 (inactive) | -0.556 (inactive) | 0.379 (inactive) | 0.182 | 1.41 (inactive) | -1.55 (inactive) | -0.372 |
| CCCCOC(OCCCC)C(O)CSc1ccc2ccccc2c1 (stereo not given) | 0.133 | -0.657 (inactive) | -0.315 (inactive) | 1.01 (inactive) | 0.257 (inactive) | 0.465 | -0.282 | 0.453 | -0.0078 | 0.789 | 0.278 (inactive) | -0.103 | 5.46 (inactive) | 0.667 (inactive) | -1.43 (inactive) | 0.248 (inactive) | -0.455 | -0.28 (inactive) | -0.657 (inactive) | -3.7 |
